# Data as given in PubChem BioAssay.
# Activity calls are given as the source filed them.
# Tests used:
# Albumin (Bos taurus) = Albumin (Bos taurus) (UniProt P02769); assay: compounds binding labelled BSA control protein – biochemical, small-molecule microarray, Alexa647 label, 635/667 nm fluorescence, artefact control for SMM control protein annotation, profiling panel (AID 1118); details: BSA-A647 binding, fluorescence 635 nm, higher = more signal;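 note: score merges 667 nm emission intensity and signal-to-noise per printed compound spot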
# [1] = probe aXIP binding to arrayed compounds – biochemical, NeuroSMM set, 635/667 nm fluorescence, primary screen (AID 1119); details: small-molecule microarray, higher = more signal, called active from +8 up or from −8 down;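 note: probe is the protein aXip251-270 applied at 1 µg/mL to compound-printed slides; binding of probe to printed compounds measured as 667 nm fluorescence plus signal to noise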
# [2] = probe aNOTCH3 binding on compound microarray – biochemical, small-molecule microarray, 635/667 nm fluorescence, primary screen (AID 1120); details: higher = more signal;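 note: probe is a biotin-tagged antibody raised against NOTCH3 rather than NOTCH3 protein; score merges spot fluorescence near 667 nm with spot signal to noise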
# [3] = probe aNOTCH2 binding on compound microarray – biochemical, small-molecule microarray, 635/667 nm fluorescence, primary screen (AID 1121); details: higher = more signal;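 note: score merges feature fluorescence read at 667 nm with its signal to noise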
# [4] = target: Carbonic anhydrase 2 (Homo sapiens) (UniProt P00918); assay: compounds binding carbonic anhydrase 2 – biochemical, small-molecule microarray, Alexa647-labelled CAII, profiling panel (AID 1122); details: CAII-A647 binding fluorescence, higher = more signal
# [5] = COS7 lysate on small-molecule microarray, probe aHis, 635 nm (AID 1123); details: COS7 cell lysate, fluorescence, higher = more signal;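 note: z-score combines 667nm fluorescence intensity with signal-to-noise per printed compound spot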
# [6] = probe aLAP1 signal on lysate-treated microarray – cell lysate, small-molecule microarray, COS7 lysate, primary screen (AID 1124); details: probe aLAP1, fluorescence, higher = more signal;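 note: lysate comes from COS7 cells expressing LAP1 and is applied at 0.3 µg/mL; score merges spot fluorescence near 667 nm with signal-to-noise over triplicate slides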
# Sam68 (KHDRBS1) = assay: compounds binding KHDRBS1 protein – biochemical, small-molecule microarray, 635 nm fluorescence, primary screen (AID 1125); details: higher = more signal;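 note: score merges 667 nm channel intensity with signal to noise over triplicate slides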
# [7] = tested on: Chordin-like protein 2 (CHRDL2); assay: compounds binding chordin-like 2 – biochemical, small-molecule microarray, 635 nm fluorescence, primary screen (AID 1126); details: fluorescence 635 nm, higher = more signal;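 note: printed compound slides probed with Chrdl2 protein at 4 µg/mL for 1 h at 4 C; score merges 667 nm emission intensity with signal to noise over three replicate slides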
# [8] = target: Concanavalin-A (Canavalia ensiformis) (UniProt P02866); assay: compounds binding concanavalin A lectin – biochemical, small-molecule microarray, Alexa647 label, 635 nm, artefact control for SMM control protein annotation, primary screen (AID 1127); details: ConA-A647 binding fluorescence, higher = more signal;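 note: z combines 667 nm emission intensity with signal-to-noise across three replicate slides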
# [9] = compounds binding Alexa647 anti-His antibody – biochemical, small-molecule microarray, 635 nm fluorescence, artefact control for SMM control protein annotation, primary screen (AID 1128); details: higher = more signal;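 note: score merges feature fluorescence with signal-to-noise for each printed compound spot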
# [10] = tested on: Human papillomavirus type 1a E7 protein (residues 1-88); assay: HPV1a E7 small-molecule binders, primary screen, biochemical, small-molecule microarray, residues 1-88, 635 nm (AID 1129); details: small-molecule microarray binding, fluorescence 635 nm; higher = more signal
# [11] = target: Focal adhesion kinase 1 (Homo sapiens) (UniProt Q05397); assay: PTK2 protein binding on printed compound slides – biochemical, small-molecule microarray, 635/667 nm fluorescence, BSA, DTT, primary screen (AID 1130); details: 635 nm fluorescence, higher = more signal;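 note: composite of spot emission at 667 nm and signal to noise over triplicate slides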
# [12] = tested on: Fibrinogen (Alexa647-labelled); assay: Alexa647-fibrinogen binding to printed small molecules – biochemical, small-molecule microarray, 635/667 nm fluorescence, artefact control for SMM control-protein annotation, profiling panel (AID 1131); details: fibrinogen-A647 binding fluorescence, higher = more signal;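 note: z-score merges 667 nm fluorescence with per-spot signal-to-noise over triplicate slides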
# [13] = target: Follistatin (Homo sapiens) (UniProt P19883); assay: FST protein binding to printed compounds – biochemical, small-molecule microarray, 635/667 nm fluorescence, primary screen (AID 1132); details: 635 nm fluorescence, higher = more signal
# [14] = target: Fibroblast growth factor 2 (Homo sapiens) (UniProt P09038); assay: basic fibroblast growth factor binding to printed compounds – biochemical, small-molecule microarray, 635/667 nm fluorescence, primary screen (AID 1133); details: FGF2, fluorescence 635/667, higher = more signal
# [15] = JC-1 mitochondrial potential readout, lung cancer cells – cell-based, A549, JC-1 fluorescence, basal, 24 h, 100 nL, profiling panel (AID 1138); details: higher = more signal;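 note: A549 lung adenocarcinoma cells under basal conditions with no added stimulus; test concentration not given here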
# Lefty1 = Lefty1 protein binding to printed compounds – biochemical, small-molecule microarray, 635/667 nm fluorescence, primary screen (AID 1139); details: fluorescence 635/667, higher = more signal
# [16] = tested on: wheat germ agglutinin (Triticum aestivum), Alexa647-labelled; assay: Alexa647-WGA lectin binding to printed small molecules – biochemical, small-molecule microarray, 635/667 nm fluorescence, artefact control for SMM control-protein annotation, profiling panel (AID 1140); details: WGA-A647 binding, 635 nm fluorescence, higher = more signal;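 note: score merges 667 nm feature emission with signal to noise over triplicate slides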
# [17] = target: Luciferin 4-monooxygenase (Photinus pyralis) (UniProt P08659); assay: inhibition of purified Photinus pyralis luciferase – biochemical, luminescence, purified enzyme, 2006 set, primary screen (AID 1141); details: purified firefly luciferase, SteadyGlo luminescence, 30 min; higher = more signal, called active from +8 up or from −8 down;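 note: cell-free assay with purified firefly luciferase at 100 ng per well in PBS; test concentration not given here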
# Luciferin 4-monooxygenase (Photinus pyralis), sequence (P08659 whole entry, looked up): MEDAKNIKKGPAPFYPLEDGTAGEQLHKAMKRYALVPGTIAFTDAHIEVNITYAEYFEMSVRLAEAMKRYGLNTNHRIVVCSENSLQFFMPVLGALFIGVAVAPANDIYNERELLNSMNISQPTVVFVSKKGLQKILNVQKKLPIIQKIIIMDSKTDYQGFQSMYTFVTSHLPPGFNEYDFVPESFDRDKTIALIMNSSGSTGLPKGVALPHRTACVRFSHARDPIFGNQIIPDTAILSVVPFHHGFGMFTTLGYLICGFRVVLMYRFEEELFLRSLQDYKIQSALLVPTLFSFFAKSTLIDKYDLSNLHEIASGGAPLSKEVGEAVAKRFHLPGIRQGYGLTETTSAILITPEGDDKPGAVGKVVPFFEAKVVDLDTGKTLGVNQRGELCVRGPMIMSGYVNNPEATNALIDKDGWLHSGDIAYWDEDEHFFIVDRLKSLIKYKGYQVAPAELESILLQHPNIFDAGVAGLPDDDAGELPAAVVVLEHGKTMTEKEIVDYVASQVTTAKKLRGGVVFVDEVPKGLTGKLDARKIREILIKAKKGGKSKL
# Follistatin (Homo sapiens), sequence (P19883 whole entry, looked up): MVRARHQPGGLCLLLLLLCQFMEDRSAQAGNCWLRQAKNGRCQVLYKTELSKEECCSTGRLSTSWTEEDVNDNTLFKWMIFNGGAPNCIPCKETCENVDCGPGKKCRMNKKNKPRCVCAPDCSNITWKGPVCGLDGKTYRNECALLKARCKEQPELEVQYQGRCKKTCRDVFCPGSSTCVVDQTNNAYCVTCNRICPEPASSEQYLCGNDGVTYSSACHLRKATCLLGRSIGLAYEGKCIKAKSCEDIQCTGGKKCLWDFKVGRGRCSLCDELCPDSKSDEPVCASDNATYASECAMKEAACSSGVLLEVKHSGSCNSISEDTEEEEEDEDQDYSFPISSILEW
# Focal adhesion kinase 1 (Homo sapiens), sequence (Q05397 whole entry, looked up): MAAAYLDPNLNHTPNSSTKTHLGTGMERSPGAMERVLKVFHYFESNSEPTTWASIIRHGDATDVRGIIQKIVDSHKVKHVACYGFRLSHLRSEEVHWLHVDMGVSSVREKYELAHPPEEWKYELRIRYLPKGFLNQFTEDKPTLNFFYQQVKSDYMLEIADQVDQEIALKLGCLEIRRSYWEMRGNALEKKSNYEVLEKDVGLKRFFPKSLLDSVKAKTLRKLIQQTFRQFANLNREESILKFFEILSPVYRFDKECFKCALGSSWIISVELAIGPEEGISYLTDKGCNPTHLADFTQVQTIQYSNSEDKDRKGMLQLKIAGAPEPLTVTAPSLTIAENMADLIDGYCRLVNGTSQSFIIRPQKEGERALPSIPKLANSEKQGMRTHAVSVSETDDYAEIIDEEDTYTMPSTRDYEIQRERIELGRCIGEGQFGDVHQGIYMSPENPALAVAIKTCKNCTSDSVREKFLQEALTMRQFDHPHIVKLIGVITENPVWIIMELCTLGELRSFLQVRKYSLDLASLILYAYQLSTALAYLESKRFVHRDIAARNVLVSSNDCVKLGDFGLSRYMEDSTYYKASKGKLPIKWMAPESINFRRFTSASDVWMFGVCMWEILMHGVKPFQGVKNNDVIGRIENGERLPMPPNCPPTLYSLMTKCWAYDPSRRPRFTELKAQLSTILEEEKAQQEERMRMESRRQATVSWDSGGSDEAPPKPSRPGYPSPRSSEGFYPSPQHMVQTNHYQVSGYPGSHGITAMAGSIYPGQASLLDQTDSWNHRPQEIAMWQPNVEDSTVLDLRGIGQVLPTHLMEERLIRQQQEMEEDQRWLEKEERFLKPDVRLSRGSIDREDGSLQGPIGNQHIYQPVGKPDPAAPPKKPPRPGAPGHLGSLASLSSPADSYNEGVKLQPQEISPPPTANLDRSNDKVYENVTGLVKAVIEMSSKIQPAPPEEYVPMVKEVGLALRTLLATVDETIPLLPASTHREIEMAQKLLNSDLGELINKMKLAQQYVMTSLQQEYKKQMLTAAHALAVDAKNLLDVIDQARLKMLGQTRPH
# Fibroblast growth factor 2 (Homo sapiens), sequence (P09038 whole entry, looked up): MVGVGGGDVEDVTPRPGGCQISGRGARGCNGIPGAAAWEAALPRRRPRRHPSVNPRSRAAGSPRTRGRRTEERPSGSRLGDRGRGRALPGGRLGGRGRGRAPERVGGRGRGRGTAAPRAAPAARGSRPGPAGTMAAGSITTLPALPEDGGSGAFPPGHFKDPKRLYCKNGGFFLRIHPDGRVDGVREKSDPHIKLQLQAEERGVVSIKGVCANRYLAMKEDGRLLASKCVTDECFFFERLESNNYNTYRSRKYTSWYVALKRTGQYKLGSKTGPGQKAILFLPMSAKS
# Albumin (Bos taurus), sequence (P02769 whole entry, looked up): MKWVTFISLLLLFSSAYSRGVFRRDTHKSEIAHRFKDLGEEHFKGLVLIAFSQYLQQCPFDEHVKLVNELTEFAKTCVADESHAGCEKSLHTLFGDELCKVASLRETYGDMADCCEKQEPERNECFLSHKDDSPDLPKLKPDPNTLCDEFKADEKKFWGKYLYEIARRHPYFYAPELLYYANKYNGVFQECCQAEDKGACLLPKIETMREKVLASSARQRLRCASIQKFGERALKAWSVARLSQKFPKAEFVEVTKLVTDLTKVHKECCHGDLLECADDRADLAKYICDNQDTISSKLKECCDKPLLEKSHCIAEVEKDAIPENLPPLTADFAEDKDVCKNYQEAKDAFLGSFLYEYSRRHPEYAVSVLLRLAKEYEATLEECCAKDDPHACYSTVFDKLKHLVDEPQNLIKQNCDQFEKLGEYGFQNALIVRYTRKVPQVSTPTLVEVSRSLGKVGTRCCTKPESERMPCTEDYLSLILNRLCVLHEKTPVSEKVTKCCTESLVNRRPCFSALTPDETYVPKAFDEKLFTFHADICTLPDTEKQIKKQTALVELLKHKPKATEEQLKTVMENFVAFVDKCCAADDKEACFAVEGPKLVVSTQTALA
# Concanavalin-A (Canavalia ensiformis), sequence (P02866 whole entry, looked up): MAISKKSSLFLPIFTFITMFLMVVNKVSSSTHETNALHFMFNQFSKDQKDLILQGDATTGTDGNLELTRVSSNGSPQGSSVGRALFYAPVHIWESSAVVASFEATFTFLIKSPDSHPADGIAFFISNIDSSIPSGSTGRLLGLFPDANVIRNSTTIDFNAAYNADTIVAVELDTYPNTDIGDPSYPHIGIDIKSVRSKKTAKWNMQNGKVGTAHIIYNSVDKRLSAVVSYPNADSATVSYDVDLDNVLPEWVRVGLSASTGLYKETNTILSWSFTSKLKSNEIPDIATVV
SMILES,composite z-score (Albumin (Bos taurus)),composite Z-score [1],composite z-score [2],composite z-score [3],composite z-score [4],composite z-score [5],composite z-score [6],composite z-score (Sam68 (KHDRBS1)),composite z-score [7],composite z-score [8],composite z-score [9],composite z-score [10],composite z-score [11],composite z-score [12],composite z-score [13],composite z-score [14],z-score [15],composite z-score (Lefty1),composite z-score [16],z-score [17]
C=C(CCCC)/C(=C/C[C@@H](OC(=O)c1ccncc1)c1ccccc1OCCO)c1cnc2ccccc2c1,0.459,-0.869 (inactive),0.28,-0.105,0.719,0.457,0.603,1.3,0.924,1.07,0.433,1.12,0.0585,0.963,1.44,1.43,1.34,1.61,1.17,-0.514 (inactive)
COC(=O)[C@H](Cc1ccccc1)N1CC(/C=C/C2CC2)=C[C@H]1[C@H](O)Cc1ccccc1,0.59,-0.0662 (inactive),-0.095,-0.14,0.456,0.726,0.148,1.2,0.732,0.981,-0.0173,0.921,0.437,0.667,0.582,0.526,-0.267,0.545,0.958,-0.807 (inactive)
COc1ccc(C(O)C2C=CC3C(=O)N(c4ccccc4)C(=O)C3N2Nc2ccc([N+](=O)[O-])cc2)cc1 (stereo not given),0.968,1.19 (inactive),0.84,0.495,0.637,2.86,0.64,1.31,-0.936,0.989,2.11,1.24,0.961,1.01,0.848,-0.246,0.103,-0.344,1.14,0.732 (inactive)
CN(C)CCCNC(=O)[C@@H]1c2ccccc2C(=O)N(Cc2ccccc2Cl)[C@H]1c1ccc(CO)cc1,0.301,0.247 (inactive),-0.236,-0.0993,0.73,1.17,0.982,0.671,-0.349,-0.284,1.3,0.51,-0.0522,0.462,-0.0713,-0.0728,1.53,-0.92,1.05,-0.751 (inactive)
CCCC[C@@H]1C[C@H]1[C@@H](NC(=O)Cc1ccccc1)c1ccc(-c2ccccc2)cc1,0.83,0.378 (inactive),-0.006,-0.0242,0.66,2.02,-0.273,0.214,-0.436,0.453,0.272,1.12,0.913,0.655,-0.173,-0.405,0.629,-0.0127,0.0864,0.624 (inactive)
CC(C)OC(=O)C=C1C[C@@H](c2ccc(C(F)(F)F)cc2)O[C@@H](c2ccc(C(F)(F)F)cc2)O1,0.856,-0.451 (inactive),-0.102,-0.128,0.717,2.61,0.35,0.886,-0.782,1.09,0.751,1.25,1.04,0.907,-0.0691,-0.46,-0.0127,-0.0747,1.21,-0.478 (inactive)
N#Cc1ccc(C(O)C2C=CC3C(=O)N(c4ccccc4)C(=O)C3N2Nc2ccccc2)cc1 (stereo not given),1.01,0.115 (inactive),0.194,0.0675,0.722,1.59,0.736,0.195,-0.111,0.73,0.269,0.455,0.575,0.528,0.351,-0.265,-0.171,-0.454,0.502,-1.26 (inactive)
COc1ccc([Si](C)(C)[C@H]2[C@H](CCn3cc([C@H](O)c4ccccc4)nn3)O[C@@]3(C(=O)N(Cc4ccc(N5C(=O)c6cccc7cccc5c67)cc4)c4ccccc43)[C@@H]2C)cc1,-0.601,0.389 (inactive),-0.165,-0.14,0.193,0.769,0.838,0.131,-0.803,0.115,0.107,0.0893,-0.254,-0.153,-0.185,0.768,2.81,-0.0986,0.0681,-1.19 (inactive)
CCC[C@@H]1C[C@@]1(CCC)[C@@H](NC(=O)OCc1ccccc1)c1ccc(-c2ccccc2)cc1,-0.477,0.572 (inactive),0.112,0.0339,-0.198,0.27,0.643,-0.303,-0.141,-0.914,-0.526,-0.691,-0.278,-1.37,0.136,-0.824,0.289,-0.543,-0.693,-0.765 (inactive)
COC(=O)Cn1c(C(=O)N(C)C)cc2c1C[C@H]1CN(C(=O)c3ccccc3)[C@@](Cc3ccc(F)cc3)(C(=O)OC)[C@@H]21,0.944,-0.155 (inactive),0.541,0.267,0.884,0.56,0.108,-0.167,0.0171,0.136,2.12,1.02,1.25,0.19,-0.258,0.386,0.354,-0.278,1.3,0.897 (inactive)
C=C(C)[C@@H]1CC=C(C(O)C2C=CC3C(=O)N(c4ccccc4)C(=O)C3N2Nc2ccccc2F)CC1 (stereo not given in full),0.956,0.117 (inactive),0.466,-0.0467,0.747,3.08,-0.102,1.34,0.0095,1.13,0.282,1.27,1.12,0.987,1.11,0.0538,-0.568,0.531,1.27,-0.809 (inactive)
